Test results: PubChem BioAssay (EPA / NIEHS)
“And” between values parts separate entries of the source, which are not always exact repeats. Equal values may be shown once. Where a structure was tested more than once in an assay, its records may differ in their call. The source made the active and inactive calls. How the source made its calls: active means hit-call score of the fitted dose curve at least 0.9, where 1 is the maximum; inactive means score below 0.9.

How the values were obtained:
[1] = read-out: Interleukin-1 alpha (IL1a), IL1A (gene 3552); test: BSK_KF3CT_IL1a: BioMAP Diversity Plus: KF3CT Assay for Interleukin-1 alpha (IL1a) Biomarker Activity (AID 2283070); settings: primary human keratinocytes with fibroblasts; actives raise or lower the signal
Summary of the method: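 Readout is IL-1a level by ELISA, compared bidirectionally with DMSO as baseline. Cells: human keratinocytes co-cultured with foreskin fibroblasts, harvested 24 h post-dose.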

[2] = read-out: TIMP metallopeptidase inhibitor 2 (TIMP2), TIMP2 (gene 7077); test: BSK_KF3CT_TIMP2: BioMAP Diversity Plus: KF3CT Assay for TIMP metallopeptidase inhibitor 2 (TIMP2) Biomarker Activity (AID 2283071); settings: primary human keratinocytes with fibroblasts; actives raise or lower the signal
Summary of the method: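 Chemicals were dosed onto human skin primary co-cultures of keratinocytes and foreskin fibroblasts, and TIMP-2 was measured by ELISA after 24 hours. Activity in either direction was fitted relative to DMSO.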

[3] = read-out: Transforming growth factor beta 1 (TGFb1), TGFB1 (gene 7040); test: BSK_KF3CT_TGFb1: BioMAP Diversity Plus: KF3CT Assay for Transforming growth factor beta 1 (TGFb1) Biomarker Activity (AID 2283072); settings: primary human keratinocytes with fibroblasts; actives raise or lower the signal
Summary of the method: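 KF3CT co-culture (keratinocytes + fibroblasts), 24 h exposure → TGF-b1 ELISA → bidirectional fit, DMSO = baseline. Parallel SRB total-protein staining (0.1% SRB, 10% TCA fixation, 560 nm) for cytotoxicity.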

[4] = read-out: C-C motif chemokine 2 (Homo sapiens) (UniProt P13500); test: BSK_KF3CT_MCP1: BioMAP Diversity Plus: KF3CT Assay for Monocyte Chemoattractant Protein 1 (MCP1/CCL2) Biomarker Activity (AID 2283073); settings: primary human keratinocytes with fibroblasts; actives raise or lower the signal
Summary of the method: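 Keratinocytes and foreskin fibroblasts were co-cultured, dosed with chemical, and sampled 24 h later. MCP-1 was quantified by ELISA, and the endpoint was analyzed with bidirectional fitting using DMSO as negative control.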

[5] = read-out: Matrix Metallopeptidase 9 (MMP9), MMP9 (gene 4318); test: BSK_KF3CT_MMP9: BioMAP Diversity Plus: KF3CT Assay for Matrix Metallopeptidase 9 (MMP9) Biomarker Activity (AID 2283074); settings: primary human keratinocytes with fibroblasts; actives raise or lower the signal
Summary of the method: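 Values come from bidirectional fitting relative to DMSO of MMP-9 levels, which were measured by ELISA. Measurements were taken 24 h after chemical dosing of a keratinocyte and foreskin fibroblast co-culture.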

[6] = read-out: E-selectin (Homo sapiens) (UniProt P16581); test: BSK_LPS_Eselectin: BioMAP Diversity Plus: LPS Assay for Eselectin Biomarker Activity (AID 2283077); settings: primary human HUVEC with PBMC; actives raise or lower the signal
Summary of the method: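 Signal of E-selectin, detected by ELISA, served as the endpoint; cells were umbilical vein endothelium with PBMC, read 24 h after treatment. DMSO defined baseline, and both increases and decreases were fitted.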

[7] = read-out: Interleukin-8 (IL8), CXCL8 (gene 3576); test: BSK_LPS_IL8: BioMAP Diversity Plus: LPS Assay for Interleukin-8 (IL8) Biomarker Activity (AID 2283078); settings: primary human HUVEC with PBMC; actives raise or lower the signal
Summary of the method: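 Endothelial cells and PBMC from human donors are co-cultured, treated with chemicals and LPS, then assayed for IL-8 by ELISA after 24 h. Parallel SRB staining (0.1% SRB after 10% TCA fixation, 560 nm) flags cytotoxicity.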

[8] = BSK_LPS_SRB: Viability Assessment in the BioMAP Diversity Plus: LPS Assay (AID 2283079); settings: primary human HUVEC with PBMC;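 further: total protein by sulforhodamine B absorbance as a cytotoxicity measure; measured one day after compound addition; fitted in both directions against DMSO so loss or gain of signal counts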
Summary of the method: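 Overt cytotoxicity was gauged by sulforhodamine B total-protein staining in a primary human vascular endothelial and mononuclear cell co-culture 24 h post-dosing. Activity was fitted in both directions relative to DMSO.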

[9] = read-out: Interleukin-1 alpha (IL1a), IL1A (gene 3552); test: BSK_LPS_IL1a: BioMAP Diversity Plus: LPS Assay for Interleukin-1 alpha (IL1a) Biomarker Activity (AID 2283080); settings: primary human HUVEC with PBMC; actives raise or lower the signal
Summary of the method: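 Measured: IL-1 alpha via ELISA at 24 h in LPS-activated human umbilical vein endothelium–PBMC co-culture. Baseline: DMSO, bidirectional fitting.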

[10] = read-out: Monocyte Chemoattractant Protein-1 (MCP1), CCL2 (gene 6347); test: BSK_LPS_MCP1: BioMAP Diversity Plus: LPS Assay for Monocyte Chemoattractant Protein-1 (MCP1) Biomarker Activity (AID 2283081); settings: primary human HUVEC with PBMC; actives raise or lower the signal
Summary of the method: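 LPS-stimulated HUVEC/PBMC co-culture; chemical, 24 h; MCP-1 by ELISA; bidirectional fit vs DMSO; cytotoxicity via SRB (0.1% stain, 10% TCA fix, 560 nm) in parallel wells.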

[11] = BSK_LPS_PGE2: BioMAP Diversity Plus: LPS Assay for Prostaglandin E2 (PGE2) Biomarker Activity (AID 2283082); settings: primary human HUVEC with PBMC; actives raise or lower the signal
Summary of the method: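 Compounds were added to the LPS co-culture of endothelium and PBMC, and PGE2 was measured by ELISA after 24 h. Responses in either direction were fitted with DMSO as baseline.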

[12] = read-out: Macrophage colony-stimulating factor (MCSF), CSF1 (gene 1435); test: BSK_LPS_MCSF: BioMAP Diversity Plus: LPS Assay for Macrophage colony-stimulating factor (MCSF) Biomarker Activity (AID 2283083); settings: primary human HUVEC with PBMC; actives raise or lower the signal
Summary of the method: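 Compound is added to a human vascular primary co-culture of umbilical vein endothelium and blood mononuclear cells. After 24 h, M-CSF is quantified by ELISA. Signal changes are fitted in both directions against DMSO.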

[13] = read-out: Tissue Factor, F3 (gene 2152); test: BSK_LPS_TissueFactor: BioMAP Diversity Plus: LPS Assay for Tissue Factor Biomarker Activity (AID 2283084); settings: primary human HUVEC with PBMC; actives raise or lower the signal
Summary of the method: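 In this co-culture system of umbilical vein endothelium with PBMC, stimulated with LPS, cell-surface CD142 is detected by ELISA at 24 h. Endpoint values derive from bidirectional fitting, DMSO serving as baseline.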

[14] = read-out: Tumor necrosis factor (Homo sapiens) (UniProt P01375); test: BSK_LPS_TNFa: BioMAP Diversity Plus: LPS Assay for Tumour Necrosis Factor alpha (TNFa) Biomarker Activity (AID 2283085); settings: primary human HUVEC with PBMC; actives raise or lower the signal;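 on AC50: TNFa protein level quantified by ELISA in the co-culture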
Summary of the method: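 Cells (umbilical vein endothelium plus peripheral blood mononuclear cells) were dosed with chemical, incubated 24 h, then TNFa was quantified by ELISA; values derive from bidirectional fitting with DMSO as baseline.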

[15] = read-out: Vascular cell adhesion molecule 1 (VCAM1), VCAM1 (gene 7412); test: BSK_LPS_VCAM1: BioMAP Diversity Plus: LPS Assay for Vascular cell adhesion molecule 1 (VCAM1) Biomarker Activity (AID 2283086); settings: primary human HUVEC with PBMC; actives raise or lower the signal
Summary of the method: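 Cells are dosed in an LPS-stimulated endothelial/mononuclear co-culture and, after 24 h, VCAM-1 is quantified by ELISA. Activity in either direction is fitted relative to the DMSO negative control.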

CD40, CD40 (gene 958) = test: BSK_SAg_CD40: BioMAP Diversity Plus: SAg Assay for CD40 Biomarker Activity (AID 2283088); settings: primary human HUVEC with PBMC; actives raise or lower the signal
Summary of the method: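 Fluorescence ELISA read-out of CD40 from umbilical vein endothelium plus peripheral blood mononuclear cells, sampled 24 h after dosing. Values come from bidirectional curve fitting with DMSO as baseline.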

CD69, CD69 (gene 969) = test: BSK_SAg_CD69: BioMAP Diversity Plus: SAg Assay for CD69 Biomarker Activity (AID 2283089); settings: primary human HUVEC with PBMC; actives raise or lower the signal
Summary of the method: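 ELISA, fluorescence read-out: CD69 on human umbilical vein endothelial cell + PBMC co-culture, 24 h post-dosing. Gain or loss of signal fitted bidirectionally against DMSO baseline.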

CD38, CD38 (gene 952) = test: BSK_SAg_CD38: BioMAP Diversity Plus: SAg Assay for CD38 Biomarker Activity (AID 2283087); settings: primary human HUVEC with PBMC; actives raise or lower the signal
Summary of the method: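 CD38 quantified by ELISA (fluorescence) in a superantigen-activated endothelial cell–PBMC co-culture at 24 h post-dose. Activity fitted in both directions relative to DMSO; parallel SRB and Alamar Blue cytotoxicity read-outs.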

[16] = read-out: urokinase plasminogen activator (uPA), PLAU (gene 5328); test: BSK_KF3CT_uPA: BioMAP Diversity Plus: KF3CT Assay for urokinase plasminogen activator (uPA) Biomarker Activity (AID 2283075); settings: primary human keratinocytes with fibroblasts; actives raise or lower the signal
Summary of the method: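 Values derive from bidirectional fitting against DMSO controls. Keratinocyte/foreskin fibroblast co-cultures received chemical; 24 h later uPA was detected by ELISA, with SRB total-protein staining in parallel wells for overt cytotoxicity.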

Measured: AC50

Chain of Tumor necrosis factor (Homo sapiens) (P01375 whole entry, looked up): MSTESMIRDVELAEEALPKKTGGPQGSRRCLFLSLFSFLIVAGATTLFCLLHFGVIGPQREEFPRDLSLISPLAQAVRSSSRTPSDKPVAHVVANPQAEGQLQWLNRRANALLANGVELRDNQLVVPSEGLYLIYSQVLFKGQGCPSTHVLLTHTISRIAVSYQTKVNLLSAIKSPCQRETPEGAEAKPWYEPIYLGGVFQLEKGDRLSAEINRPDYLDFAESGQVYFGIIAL
Chain of E-selectin (Homo sapiens) (P16581 whole entry, looked up): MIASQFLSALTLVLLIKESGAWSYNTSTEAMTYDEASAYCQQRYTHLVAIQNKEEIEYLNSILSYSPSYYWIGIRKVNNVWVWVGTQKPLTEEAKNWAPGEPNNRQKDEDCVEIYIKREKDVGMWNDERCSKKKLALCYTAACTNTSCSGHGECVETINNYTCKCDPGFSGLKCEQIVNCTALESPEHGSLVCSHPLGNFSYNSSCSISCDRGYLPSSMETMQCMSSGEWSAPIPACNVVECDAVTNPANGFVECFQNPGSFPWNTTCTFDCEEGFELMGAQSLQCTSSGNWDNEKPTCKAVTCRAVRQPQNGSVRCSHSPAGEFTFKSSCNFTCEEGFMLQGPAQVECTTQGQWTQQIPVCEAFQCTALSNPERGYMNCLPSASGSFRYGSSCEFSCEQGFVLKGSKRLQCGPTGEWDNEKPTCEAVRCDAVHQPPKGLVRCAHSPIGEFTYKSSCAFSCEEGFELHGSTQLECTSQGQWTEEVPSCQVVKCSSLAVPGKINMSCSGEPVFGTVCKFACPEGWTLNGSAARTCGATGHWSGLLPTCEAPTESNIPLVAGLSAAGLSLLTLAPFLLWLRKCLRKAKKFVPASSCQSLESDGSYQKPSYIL

S=P(N1CC1)(N1CC1)N1CC1
inactive: [1] | [2] | [3] | [4] | [5] | [6] | [7] | [8] | [9] | [10] | [11] | [12] | [13] | [14] | [15] | CD40, CD40 (gene 958) | CD69, CD69 (gene 969)

OC(Cn1cncn1)(Cn1cncn1)c1ccc(F)cc1F
inactive: [1] | [2] | [3] | [4] | [5] | [6] | [7] | [9] | [10] | [11] | [12] | [13] | [14] | [15] | CD38, CD38 (gene 952) | CD40, CD40 (gene 958) | CD69, CD69 (gene 969)

Cc1ncc([C@@H](CCCCCCc2ccc3c(n2)NCCC3)CC(=O)O)cn1
inactive: [1] | [2] | [3] | [4] | [5] | [6] | [7] | [9] | [10] | [11] | [12] | [13] | [14] | [15] | CD38, CD38 (gene 952) | CD40, CD40 (gene 958)

OCc1ccccc1
inactive: [1] | [2] | [3] | [4] | [5] | [6] | [7] | [8] | [9] | [10] | [11] | [12] | [13] | [14] | [15] | CD38, CD38 (gene 952) | CD40, CD40 (gene 958) | CD69, CD69 (gene 969)

O=c1[nH]cnc2c1ncn2[C@H]1CC[C@@H](CO)O1
inactive: [1] | [2] | [3] | [4] | [5] | [6] | [7] | [9] | [10] | [11] | [13] | [14] | [15] | CD40, CD40 (gene 958)

FC(F)(F)COC(OCC(F)(F)F)OCC(F)(F)F
inactive: [1] | [2] | [4] | [5] | [6] | [7] | [9] | [10] | [11] | [12] | [13] | [14] | [15] | CD38, CD38 (gene 952) | CD40, CD40 (gene 958) | CD69, CD69 (gene 969)

O=C1CN(N=Cc2ccc([N+](=O)[O-])o2)C(=O)N1
active: [15] 20 µM
inactive: [1] | [2] | [3] | [4] | [5] | [6] | [7] | [9] | [10] | [11] | [12] | [13] | [14] | CD38, CD38 (gene 952) | CD40, CD40 (gene 958) | CD69, CD69 (gene 969)

C[Si](C)(C)C(F)(F)C(F)(F)C(F)(F)F
inactive: [1] | [2] | [4] | [5] | [6] | [7] | [9] | [10] | [11] | [12] | [13] | [14] | [15] | CD40, CD40 (gene 958) | CD69, CD69 (gene 969)

c1ccc2cc3ccccc3cc2c1
inactive: [1] | [2] | [3] | [4] | [5] | [6] | [7] | [8] | [9] | [10] | [11] | [12] | [13] | [14] | [15] | CD40, CD40 (gene 958)

O=C(Cl)C(F)(F)C(F)(F)C(F)(F)C(=O)Cl
inactive: [1] | [2] | [4] | [5] | [16] | [6] | [7] | [8] | [9] | [10] | [11] | [12] | [13] | [14] | [15] | CD40, CD40 (gene 958) | CD69, CD69 (gene 969)

NNC(=O)c1ccncc1
inactive: [1] | [2] | [3] | [4] | [5] | [6] | [7] | [8] | [9] | [10] | [11] | [12] | [13] | [14] | [15] | CD40, CD40 (gene 958)

OC(O)(C(F)C(O)(O)C(F)(F)F)C(F)(F)F
active: [13] 0.308 µM | [14] 4 µM and 13.3 µM
inactive: [1] | [2] | [4] | [5] | [16] | [6] | [7] | [9] | [10] | [11] | [12] | [13] | [15] | CD40, CD40 (gene 958)

NC(=O)N1c2ccccc2C=Cc2ccccc21
inactive: [1] | [2] | [3] | [4] | [5] | [6] | [7] | [8] | [9] | [10] | [11] | [12] | [13] | [14] | [15] | CD38, CD38 (gene 952) | CD40, CD40 (gene 958) | CD69, CD69 (gene 969)
